67 compounds from ChEMBL document CHEMBL4513216, “Probing the Open Global Health Chemical Diversity Library for Multistage-Active Starting Points for Next-Generation Antimalarials” (ACS Infect Dis, 2020) can be followed below.

The campaign covered roughly 69,000 compounds. About 8,600 (12%) showed an effect of 50% or more. The list comes from a sample in which strong results are over-represented; it also holds similar structures and randomly drawn compounds.

For this test, the system named is Plasmodium berghei. Nature of the test: Screen against P. berghei liver stage (PbLuc), transformed with Luciferase, at 10uM. The class given is functional, HepG2. The following applies: tested at 10 uM.
As for `CC(C)(C)C(=O)N1CC(=O)N(Cc2ccco2)CC(O)C1` (configuration not stated), the INHIBITION is given as 40.4%.

Consider `Cn1ccnc1CCNS(=O)(=O)c1cccnc1`, for which the INHIBITION is on record as 38.6%.

On to `COc1cc(O)ccc1CN1CCN(C2CCc3ccccc3C2)CC1` (configuration not stated), for which the INHIBITION was 37.6%.

`Cc1ncc(CN2CCCC(c3nc4ccccc4n3C(C)C)C2)s1` (configuration not stated): the INHIBITION turned out to be -21.4%.

Regarding `CNc1cc(C2CN(C(=O)c3cnn(C)c3)CCO2)nc(C)n1` (configuration not stated), the INHIBITION was 25.8%.

`CN(C)[C@@H]1COC[C@@H]2CN(Cc3ccc4c(c3)OCO4)C[C@@H]21`: the INHIBITION is on record as -13.7%.

As for `CNC(=O)COC(=O)c1ccn(-c2ccc(Cl)c(Cl)c2)n1`, the INHIBITION was 35.7%.

For the compound `CC(C)c1ccc2c(c1)C1(CC(=O)Nc3[nH]ncc31)C(=O)N2C` (configuration not stated), the INHIBITION is given as 17.7%.

`CCN1CCOCC12CCN(C(=O)C1CCCC1)CC2`: the INHIBITION stood at -7.28%.

On to `CN(C(=O)c1ccc(C#N)cc1)c1nnc(C2CCOC2)s1` (configuration not stated), for which the INHIBITION stood at -0.585%.

For `COc1ccccc1CN1C[C@@H]2CN(C(C)=O)CCO[C@@H]2C1`, the INHIBITION is recorded as 0.453%.

On to `Cc1cc2c(N)nc(=O)n(CC(=O)Nc3cccc(Cl)c3)c2s1`, for which the INHIBITION came out at 76.9%.

Consider `CCNc1cc2c(nn1)CCN(C(=O)c1ccnc(C)n1)C2`, for which the INHIBITION stood at 7.75%.

In the case of `CCOCCN1CCN(Cc2nnc(C3CC3)o2)CC1`, the INHIBITION is given as 12.6%.

As to `O=C(c1ccnc(-n2ccnc2)c1)N1CCCC(n2ccnc2)C1` (configuration not stated), the INHIBITION is listed as 25.1%.

On to `COc1ccnc(N2CCN(C(=O)Cc3ccn(C(C)C)n3)CC2)n1`, for which the INHIBITION is listed as -47.6%.

As to `Cc1cccc(NS(=O)(=O)c2cnn(C)c2)c1C#N`, the INHIBITION came out at 18.9%.

For `CS(=O)(=O)c1snnc1C1CCCN(Cc2ccncc2)C1` (configuration not stated), the INHIBITION was found to be 9.93%.

With `O=C(c1ccco1)N1CCCC2(CCN(CCN3CCCC3)C2=O)C1` (configuration not stated), the INHIBITION is 58.5%.

Take `CC(NC(=O)c1nc(=O)[nH][nH]1)c1ccc(OCC2CC2)c(F)c1` (configuration not stated): the INHIBITION is given as 5.53%.

`CO[C@@H]1CC[C@@H](N(C)C(=O)c2cn3cc(C)ccc3n2)[C@H]1O`: the INHIBITION is listed as -2.65%.

In the case of `Cc1ccsc1C(=O)N1CCc2ncnc(NC(C)C)c2CC1`, the INHIBITION was 19.4%.

On to `O=C(Nc1ccc(-c2cnc(NCCO)nc2)cc1)[C@@H]1CCCCN1`, for which the INHIBITION is on record as 23.4%.

As for `Cc1cc(CN2CCC(c3cc(Cc4ccccc4)n[nH]3)CC2)[nH]n1`, the INHIBITION stood at 30.9%.

Turning to `Cc1nc(C)n(CC2CCCN2CC(=O)Nc2cc(C)on2)n1` (configuration not stated), the INHIBITION was 40.2%.

Take `O=C(Nc1cnccn1)[C@@H]1C[C@H]2OCC[C@H]2N(Cc2ccsc2)C1`: the INHIBITION is -38.9%.

As for `CC(=O)Nc1nc(CN2CCCCC2Cn2cccn2)cs1` (configuration not stated), the INHIBITION is listed as -15.8%.

For `CC(C)NC(=O)N1Cc2nccn2CC(COc2cccnc2)C1` (configuration not stated), the INHIBITION is reported as 22.4%.

Turning to `O=C(NCC1CC1)C1CCC2(CCN(C(=O)c3cccs3)CC2)O1` (configuration not stated), the INHIBITION turned out to be -14.7%.

As for `CCc1nc2ccccc2c(=O)n1CC1(O)CCNCC1`, the INHIBITION was 28%.

For `N#Cc1c2n(c3c(=O)[nH]cnc13)CCCCC2`, the INHIBITION is reported as 23.5%.

On to `CN1CC(c2ccccc2)CC12CCN(C(=O)c1cncc(Cl)c1)CC2` (configuration not stated), for which the INHIBITION worked out at 8.47%.

For `NS(=O)(=O)c1ccc(NC(=O)CSc2ccc3c(c2)CCC3)cc1`, the INHIBITION amounted to 66.8%.

Turning to `CS(=O)(=O)NCC1CCCN(C(=O)Nc2ccccc2F)C1` (configuration not stated), the INHIBITION is listed as 4.1%.

For the compound `Cn1nc(Cn2ccnc2)c2c1CN(c1ncccn1)C2`, the INHIBITION was 3.88%.

On to `CN(C)C(=O)Cn1c(C2CC2)c(CN2CCSCC2)c2cccnc21`, for which the INHIBITION amounted to 23%.

For the compound `O=C(c1cc(F)ccc1F)C1CCN(C(=O)c2ccco2)CC1`, the INHIBITION came out at -98.8%.

Turning to `Cc1nc[nH]c1CN1CCCC12CCN(c1nc3ccccc3s1)CC2`, the INHIBITION turned out to be 76.6%.

In the case of `OCCN1CCC(CNCc2ccccc2OC(F)(F)F)CC1`, the INHIBITION is given as 4.8%.

In the case of `CCS(=O)(=O)N(C)C1CCN(C(=O)c2ccc(C)c(C)c2)CC1`, the INHIBITION was 27.7%.

`COc1ccc(CNCc2ccnc(N3CCCCC3)c2)cc1OC`: the INHIBITION is on record as 37.2%.

On to `O=C(NCC1CC1)c1nc(COc2ccc3c(c2)OCO3)no1`, for which the INHIBITION was -12.6%.

For the compound `FC(F)Oc1ccc(CNCc2cc(Cl)c3c(c2)OCO3)cc1`, the INHIBITION is 24.6%.

In the case of `CCC(=O)N(CC)C(c1cccnc1)c1ccc2c(c1)CCO2` (configuration not stated), the INHIBITION came out at 37.9%.

Turning to `CC(C)NC(=O)CCNC(=O)CCc1cc(Cl)cs1`, the INHIBITION turned out to be 62.8%.

With `Cc1cc(C)n(CC2CCCN2C(=O)c2nccc3ccccc23)n1` (configuration not stated), the INHIBITION is reported as -144%.

For the compound `Cc1cc(C)c2c(N3CCN(Cc4ncccc4C)CC3)ncnc2n1`, the INHIBITION amounted to 58.1%.

`Cc1cn2c(n1)CCC(NC(=O)c1ccc(CS(C)(=O)=O)o1)C2` (configuration not stated): the INHIBITION is recorded as 13.1%.

Turning to `Cc1ccc(C(=O)N2C[C@H]3CCC[C@@]3(COCC3CCOCC3)C2)o1`, the INHIBITION is on record as 62.5%.

In the case of `CCc1nc(C2CCCN2CC(=O)Nc2nnc(C)s2)no1` (configuration not stated), the INHIBITION came out at -11.9%.

For `Cn1ccc(CN2CCC(COC3CCCC3)CC2)cc1=O`, the INHIBITION came to 58%.

In the case of `COc1cc(N2CC[C@H](O)[C@@H]2Cc2ccccc2)ncn1`, the INHIBITION came out at 75.4%.

In the case of `c1nc(CCC2CCCN2)cc(N2CCCOCC2)n1` (configuration not stated), the INHIBITION was 48.9%.

For `CC(C)n1nc2c(cc1=O)CN(CCOc1cccc(C#N)c1)CC2`, the INHIBITION came out at 23.1%.

As for `CCOCC1CN(Cc2cnn(C)c2)Cc2cnn(C)c21` (configuration not stated), the INHIBITION is reported as 35.7%.

Turning to `CCN(CC)C(=O)N1CCN(CCc2ccncc2)CC1`, the INHIBITION is given as 15.5%.

As for `CSC1=Nc2c(cnn2-c2ccccc2)C2=NCCCN12`, the INHIBITION came to 73.9%.

Consider `COc1ccc(CN2C[C@H]3CN(c4ccsc4)C(=O)[C@H]3C2)cc1`, for which the INHIBITION was found to be 50%.

On to `Cc1cccc(CN2C(=O)CCC23CCN(c2ccccn2)CC3)n1`, for which the INHIBITION is on record as -11%.

Turning to `COC(=O)CNC(=O)c1ccn(-c2ccc(Cl)c(Cl)c2)n1`, the INHIBITION is on record as 51.6%.

For `Cc1ccc(-c2nc(CN3CCCC(C(=O)N(C)C)C3)cs2)o1` (configuration not stated), the INHIBITION is 35.9%.

Turning to `O=C(c1cscn1)N1CC[C@H]2C[C@@H](c3ccncn3)O[C@@H]2C1`, the INHIBITION turned out to be 43.9%.

`O=C(c1cccnc1N1CCCCC1)N1CCCC(n2cccn2)C1` (configuration not stated): the INHIBITION was -11.9%.

Turning to `CN(Cc1c[nH]nc1-c1ccc(F)cc1F)Cc1nccn1C`, the INHIBITION is reported as 52.2%.

With `Cc1cccc(CNc2cc(C3CCCNC3)ccn2)n1` (configuration not stated), the INHIBITION was determined as 50.45%.

Consider `CCN(Cc1cscn1)CC1(C)Cc2c(N)nc(N)nc2O1` (configuration not stated), for which the INHIBITION was determined as 33.85%.

With `CN(C)c1ncccc1CNC(=O)N1CCCC1c1cccs1` (configuration not stated), the INHIBITION is 4.71%.
